Only some compounds are listed: those with a hit (about 2% of all), similar ones and a draw of the others.
BJeLR lethal: kills HRASV12-expressing BJeLR cells; inhibition, % (no concentration beside the values); 300,000 compounds, 0.17% hits; BJeLR (HRASV12) viability, CellTiter-Glo ATP luminescence, 48 h; in the data active = inhibition above about 50%; inconclusive = no clear call, values can overlap the other calls
PrPC TRFRET: cell surface PrPC inhibition, primary TR-FRET screen; P04156; TR-FRET read-out; inhibition, % at 13.8 µM; 370,000 compounds, 0.43% hits; in the data active = inhibition above about 24%; also: 0% = median of the test wells and 100% = reference compound wells
CCHFV vOTU inh: blocks the CCHF virus ovarian tumor domain protease | AID 651958 | 370,000 compounds, 0.55% hits | CCHFV vOTU protease, Pep-AMC fluorescence | inhibition, % at 11.5 µM; in the data active = inhibition above about 30%; also: 0% = vehicle wells with enzyme and 100% = no enzyme wells
PrP 5UTR inh: inhibition of PrP 5' UTR reporter expression. cell-based PrP 5' UTR mRNA reporter, plate reader. inhibition, % (concentration not given with the values). 340,000 compounds, 0.35% hits. AID 488862; in the data active = inhibition above about 52%; also: 0 = median of the neutral control wells
PfHsp40 rescue: compounds rescuing yeast from Plasmodium falciparum HSP40 toxicity. S. cerevisiae expressing PfHsp40, growth rescue, ATP luminescence. growth rescue, % at 12.5 µM. 340,000 compounds, 0.68% hits; in the data active = growth rescue above about 28%, passing the limit was not always enough; inconclusive = no clear call, values can overlap the other calls;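 also: yeast W303a lacking pdr1 and pdr3 grown in galactose medium; growth measured after three days at 30 °C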
Yp Topo-I inh: inhibitors of Yersinia pestis topoisomerase I | Y. pestis Topo-I cleavage product accumulation, plate reader | activity, % at 10 µM | 360,000 compounds, 0.064% hits; in the data active = activity above about 50%, passing the limit was not always enough; inconclusive = no clear call, values can overlap the other calls
Starred values were filed as active, the others as inactive; ? = inconclusive; . = not tested or not shown.

SMILES	BJeLR lethal	PrPC TRFRET	CCHFV vOTU inh	PrP 5UTR inh	PfHsp40 rescue	Yp Topo-I inh
COC(=O)Nc1ccc(S(=O)(=O)N2CCCCC2C(=O)O)cc1 (stereo not drawn)	-4.7	4.1	0.9	-5.4	-0.8	-2.0
Cc1ccc(-c2nnc(SCC(=O)c3ccc(O)c(O)c3)n2-c2ccc(Cl)cc2)cc1	.	-1.0	10.9	.	.	.
CCC(Oc1ccccc1)C(=O)Nc1nnc(C)s1 (stereo not drawn)	-3.9	-3.5	-7.8	-1.5	-1.7	-2.6
CC(=O)Nc1ccc(-c2csc(N/N=C(/C)c3ccccc3)n2)cc1	12.3	-5.1	-12.7	-26.3	89.9*	2.8
Cc1nc(SC(C)C(=O)Nc2cccc(C(F)(F)F)c2)c2c(C)c(C(=O)O)sc2n1 (stereo not drawn)	-15.7	-2.5	21.9	-9.1	48.8*	-1.6
CC(=NNc1cc(C)c2cc(C)ccc2n1)c1ccccn1	.	1.1	12.7	.	.	.
Cc1ccc(-c2nc3ccc(Cl)cc3c(=O)n2O)cc1	3.3	-1.7	-2.5	-5.5	355.0*	2.5
COc1cccc(/C=C2/SC(=S)N(CC(=O)NNC(=O)c3ccccc3O)C2=O)c1	1.7	-5.0	2.2	-12.0	154.8*	-3.4
N#CCCn1cc(C(=O)Nc2ccccc2Cl)c(-c2ccc(F)cc2)n1	-8.1	6.7	-2.2	-10.2	46.9*	1.5
Cc1ccoc1C(=O)Nc1ccc2ccccc2c1	-6.6	-29.4	0.9	9.7	2.4	-1.6
O=c1oc(-c2ccccc2)cc2ccccc12	.	1.5	-14.3	.	.	-6.8
CCNCc1ccccc1OCc1ccccc1	4.0	-2.5	-9.7	-18.9	-0.2	-1.0
Cc1ccc(S(=O)(=O)N(C)c2c(C)ccc(S(=O)(=O)N3CCN(C)CC3)c2C)cc1	-1.8	-11.9	0.8	-3.0	49.5*	-0.8
Cc1cc(O)c(C=O)c2c1C(=O)Oc1c(CO)c(O)c3c(c1O2)C(O)OC3=O (stereo not drawn)	.	.	.	-5.4	160.7*	-9.6
COc1ccc(-c2ccc(=O)n(Cc3ccccc3)n2)cc1	9.8	-11.7	-4.7	46.8	0.0	29.9
Cc1nn(CCC(=O)NNC(=O)NCc2ccccc2)c(C)c1[N+](=O)[O-]	.	-4.5	-6.8	.	.	.
COc1ccc(-c2nc3ccc(C)cn3c2NCc2ccccc2)cc1SC1CCCCC1	-10.2	.	.	3.8	0.2	-5.7
O=S1(=O)CC2c3ccccc3CCN2CN1CCc1ccccc1 (stereo not drawn)	.	6.8	0.9	.	.	.
CCCCCCCCN1[C@@H](CC(=O)OCC)c2cc(C(F)(F)F)ccc2S1(=O)=O	7.6	-3.4	17.9	-5.8	23.7	70.2*
CCCCCCCC/C=C\CCCCCCCC(=O)NCCO	.	-6.9	4.5	-6.9	67.1*	25.4
NS(=O)(=O)c1ccc(CCNC(=O)c2cc(-c3ccc(Br)cc3)nc3ccccc23)cc1	-6.0	2.1	-4.4	-14.5	-0.9	24.1
C[C@H](CO)N1C[C@H](C)[C@@H](CN(C)C(=O)NC2CCCCC2)OCc2cn(nn2)CCCC1=O	.	-8.1	0.3	.	.	.
O=C(/C=C/c1ccc([N+](=O)[O-])s1)N1CCCC1	-3.1	-39.6	13.9	-22.2	0.9	1.0
CN(C)/N=C/c1ccc([N+](=O)[O-])cc1[N+](=O)[O-]	-3.6	-15.4	-9.2	-5.8	30.8*	-5.0
O=C(NCCCc1ccccc1)[C@H](Cc1ccccc1)NC1(C(=O)NCCc2c[nH]c3ccccc23)CCOCC1	.	-4.2	.	.	.	.
SMILES	BJeLR lethal	PrPC TRFRET	CCHFV vOTU inh	PrP 5UTR inh	PfHsp40 rescue	Yp Topo-I inh
Cc1ccc(S(=O)(=O)N(CCCO)CC(O)CON=C2c3ccccc3-c3ccccc32)cc1 (stereo not drawn)	-18.5	6.3	6.5	-19.6	28.9*	21.2
CCOc1ccc(-n2c(COc3ccc(Cl)cc3)nnc2SCC(=O)Nc2ccc(OCc3ccccc3)cc2)cc1	.	9.2	0.5	.	.	.
Cc1ccc(NC(=O)CSc2ccc(-c3ccccn3)nn2)cc1	-9.4	5.1	-12.7	1.6	103.4*	-7.7
Cc1ccc(-c2nn(CC(=O)NCc3cc(-c4nn(C)c(=O)c5ccccc45)ccc3C)c(=O)c3ccccc23)cc1	125.2*	0.1	7.1	-5.1	-0.6	26.4
COc1ccc(C(=O)c2ccc(Cl)c([N+](=O)[O-])c2)cc1	66.7*	-24.8	2.9	-2.1	1.8	-6.3
CNc1ccc(C=C2C=Cc3ccccc32)cc1	.	11.7	20.6	-62.1	172.4*	-33.1
Cc1ccnc2nc(C(=O)NC3CCCc4ccccc43)nn12 (stereo not drawn)	.	2.0	-12.5	0.1	147.5*	12.0
CC(C)C(=O)NNS(=O)(=O)c1ccccc1[N+](=O)[O-]	-4.4	-2.8	9.6	-14.0	55.3*	-7.8
Cc1cc(O)c2c(c1O)C(=O)[C@]13C(=C2O)C(=O)[C@@H]2[C@@H](O)[C@H]1[C@@H]1[C@H](O)[C@H]3C(=O)C3=C(O)c4c(O)cc(C)c(O)c4C(=O)[C@]312	.	.	.	21.6	71.0*	-16.5
COc1ccc(CNC(=O)C2CCCN(c3nc4ccccc4o3)C2)cc1 (stereo not drawn)	.	1.6	6.6	.	.	.
Cc1nc(N)nc(N)c1CCCc1ccc(Cl)c(Cl)c1	57.1*	-3.3	9.4	41.9	0.0	-0.6
OCc1ccccc1OCc1ccccc1	.	1.6	-1.3	.	.	.
CNC(=O)c1c(NC(=O)CS(=O)(=O)c2ccccc2)sc(C)c1C	6.8	-0.5	8.2	-18.8	51.1*	10.5
CC1=CC(=O)C=C(C)C1=NOS(=O)(=O)c1ccccc1	82.1*	-5.9	3.1	-4.4	334.8*	-9.1
Cc1[nH]c2ccc(C(=O)NC3CCCC3)cc2c1C	.	2.4	7.3	-12.3	28.8*	-7.9
Cc1ccc(CNC(=O)CSc2ccc(-c3ccccn3)nn2)cc1	9.1	-1.8	5.0	4.1	218.9*	4.9
Cc1cc(N)c2cc(NC(=O)/C=C/c3ccccc3Cl)ccc2n1	107.5*	.	.	-18.2	-0.4	-10.9
CCN(CC)c1ccc2nc3ccccc3[n+](CC)c2c1	39.7	.	.	-3.2	-1.3	130.6*
COc1ccc(S[C@]2(C(=O)N3CCOCC3)CC(=O)N(c3ccsc3)[C@@H]2c2ccc(OC)cc2)cc1	.	2.5	-0.9	.	.	.
O=[N+]([O-])c1ccc(N=NN(CCO)CCO)cc1	0.4	-17.1	15.4	-6.3	1.4	-2.6
COC(=O)C1=C(C)N(Cc2ccccc2C(F)(F)F)C(=NCc2ccccc2C(F)(F)F)NC1c1ccc(Cl)cc1 (stereo not drawn)	.	5.5	7.5	.	.	.
O=C(COC(=O)Cc1ccccc1)Nc1ccc(SC(F)F)cc1	.	-3.7	3.8	-13.4	-1.0	-4.4
O=C(Nc1cccc(F)c1)OCCN1CCCC12CCC(c1ccccc1)CC2 (stereo not drawn)	.	2.9	.	.	.	.
Nc1ccccc1S(N)(=O)=O	.	-5.2	1.0	-18.5	-1.1	-1.8
O=C(N/N=C/c1sc2ccccc2c1O)c1cccc2ccccc12	34.4	-4.4	-4.6	18.1	32.3*	4.1
Oc1ccccc1N=Nc1nc(-c2ccccc2)c(-c2ccccc2)[nH]1	66.8*	-46.5	7.3	35.5	?	-35.0
